From PubChem
In the library only some 9% were active in any assay of this set; here they are far more common.
ALDH1A1 block = inhibitors of human aldehyde dehydrogenase 1A1. P00352. Purified ALDH1A1, NADH fluorescence, propionaldehyde substrate. Potency, µM (doses to about 75.3 µM), without a hit: top-dose activity, negative = inhibition, hits mostly inhibitors. hit rate 7.3% among 220,000. AID 1030;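 also: potency is read from the fitted curve at half-maximal effect; plate controls were no enzyme wells and a reference inhibitor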
IMPase cell inh = IMPase inhibition in cells | P97697 | CHO-M1 cells, IP1 accumulation, HTRF TR-FRET ratio | inhibition (IP1 accumulation), % at 46.1 µM | 120,000 tested, under 10 active | AID 901; active = well fitted curve in the direction sought with a large enough effect in the signal ratio, not every such curve was filed as active; inconclusive = small, poorly fitted or top-dose-only effect, or a change in a side signal; inactive = no such curve, though single readings can be large or run the other way; the % refers to the signal ratio;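 also: cells stimulated with carbachol in lithium chloride buffer; plate controls were DMSO basal wells for no effect and reference inhibitor wells for full effect; higher means more IMPase inhibition seen as more IP1 and lower FRET ratio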
Target sequence (P97697 whole entry, looked up): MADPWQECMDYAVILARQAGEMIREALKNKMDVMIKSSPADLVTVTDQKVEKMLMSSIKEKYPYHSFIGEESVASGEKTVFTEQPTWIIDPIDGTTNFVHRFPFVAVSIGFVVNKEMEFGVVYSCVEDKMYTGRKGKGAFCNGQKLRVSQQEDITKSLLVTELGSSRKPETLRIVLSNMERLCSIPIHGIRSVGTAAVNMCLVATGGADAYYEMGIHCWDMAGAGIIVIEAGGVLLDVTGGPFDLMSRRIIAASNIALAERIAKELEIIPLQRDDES
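The IP-One HTRF competitive assay in carbachol-stimulated CHO-M1 cells quantifies cellular IP1. Compounds spanned up to 46 uM final, and activity is expressed as AC50 from concentration-response fits of the ratio and donor data.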
HPGD block = HPGD (human) dehydrogenase inhibition; AID 894; purified HPGD, NADH fluorescence kinetic, PGE2 substrate; Potency, µM, for the others: top-dose activity change, negative = inhibition, most hits filed as inhibitors; hit rate 4.3% among 150,000; also: potency is read from the fitted curve at half-maximal effect
Target sequence (P15428 whole entry, looked up): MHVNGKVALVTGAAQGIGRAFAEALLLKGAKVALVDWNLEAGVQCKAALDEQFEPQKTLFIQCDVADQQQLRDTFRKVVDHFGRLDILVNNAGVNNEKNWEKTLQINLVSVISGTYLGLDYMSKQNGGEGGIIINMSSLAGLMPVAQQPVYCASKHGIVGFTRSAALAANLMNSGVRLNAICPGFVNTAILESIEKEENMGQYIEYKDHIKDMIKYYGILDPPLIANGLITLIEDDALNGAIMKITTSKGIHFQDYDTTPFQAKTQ
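20 nM HPGD preincubated 15 min at room temperature with compound in 50 mM Tris-HCl pH 8, 0.01% Tween 20. Started with 1 mM NAD+ and 30 uM prostaglandin E2; NADH fluorescence (360/450 nm) read 5 times over 30-s intervals, last minus first.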
Numbers without * were called inactive; ? = inconclusive; . = no result shown; [ ] = remark or other dose. Unless noted, calls follow the shape of the dose curve; as a rule, active = well fitted inhibition curve with a large enough effect (not every such curve was filed as active); inconclusive = small, poorly fitted or top-dose-only effect, or another doubt; inactive = no such curve, though single readings can be large or run the other way. Unless noted, % is scaled to controls: 0 for no effect and ±100 for the full control effect.

SMILES	ALDH1A1 block	IMPase cell inh	HPGD block
[O-]/C(=C(\C(=S)NCc1ccc2c(c1)OCO2)[n+]1ccccc1)c1ccc(Cl)s1	16µM*	.	.
O=C(NC1=NCCS1)c1ccc2c(c1)C(=O)N(Cc1ccco1)C2=O	16µM*	-7	-15%
O=C(c1cc2ccccc2c(=O)o1)N1CCCc2ccccc21	4.5µM*	1	-5%
O=C(CSc1nc2ccccc2c(=O)n1CCCN1CCOCC1)Nc1cccc(S(=O)(=O)N2CCCCCC2)c1	-6%	.	2%
O=C(CSc1ccc(-c2ccccc2)nn1)N1CCOCC1	28µM*	5	-22%
COc1cccc(NC(=O)C2CC(=O)n3cnnc3S2)c1 (stereo unspecified)	0.71µM*	0	16µM*
COc1ccc(NC(=O)CCCn2c(=O)c3sccc3n(Cc3ccc(C)cc3)c2=O)cc1	?	31	-24%
Cc1c(NC(=O)COC(=O)C(c2ccc(Cl)cc2)C(C)C)c(=O)n(-c2ccccc2)n1C (stereo unspecified)	-10%	4	-1%
COc1cc(OC)cc(C2=NC3(CCC(C)CC3)NC2=S)c1 (stereo unspecified)	-6%	.	.
Nc1cnn(C2CCCO2)c(=O)n1 (stereo unspecified)	?	-8	-19%
CC(C)C(C)NC(=O)COC(=O)c1cccc(C(=O)OCC(=O)NC(C)C(C)C)n1 (stereo unspecified)	-6%	.	.
O=C(Nc1ccccc1)C1=C[C@H](c2ccc3c(c2)OCO3)C[C@H](OCc2ccc(CO)cc2)O1	28µM*	.	.
CN(Cc1ccccc1)C(=O)CN1C(=O)C2C3C=CC(C3)C2C1=O (stereo unspecified)	-4%	-5	-14%
N#CC1=C2SCCN2C(=O)C(C#N)C12CCCCC2 (stereo unspecified)	0.56µM*	0	.
COc1ccc2nc(SCC(=O)N(C)C3CCCCC3)c(C#N)cc2c1	25µM*	-2	?
O=C(CSc1ccc(-c2ccco2)nn1)c1ccc(F)cc1	3.2µM*	2	?
O=c1[nH]c2ccc(NC(=S)Nc3ccccc3Cl)cc2[nH]1	6.3µM*	-9	22µM*
O=C(O)/C=C\[C@H](O)c1ccc(Cl)cc1	.	-1	.
Cc1ccccc1-c1nc(NCc2cccnc2)c2ccccc2n1	22µM*	.	-24%
Cc1ccc(N2CC(C(=O)Nc3nnc(SCC(=O)Nc4nc(C)cs4)s3)CC2=O)cc1 (stereo unspecified)	-3%	.	-5%
Cc1cccc(Oc2nc(CN3CCOCC3)nc3sc4c(c23)CCCC4)c1	?	.	-16%
CC(=O)c1ccc(OC2C=CC(c3ccc(Cl)cc3)OC2CO)cc1 (stereo unspecified)	1%[13.5 µM]	.	.
COc1ccc(OCC#CCN2CC(C)OC(C)C2)cc1 (stereo unspecified)	6.3µM*	.	.
COC(=O)c1ccc(COC(=O)CCC(=O)c2cccs2)cc1	3%	.	-7%
COc1ccccc1OCC(=O)NNC(=O)c1c(-c2ccccc2Cl)noc1C	10%	.	.
SMILES	ALDH1A1 block	IMPase cell inh	HPGD block
CC1CN(C(=O)c2ccc(C(=O)c3ccccc3)cc2)CC(C)O1 (stereo unspecified)	?	1	14µM*
NC(=S)N/N=C/c1ccc(-c2ccc(Cl)c(Cl)c2)o1	?	-1	?
O=C(C1CCN(S(=O)(=O)c2cccc3cccnc23)CC1)N1CCc2ccccc21	?	-2	-7%
Cc1cc(C)nc(SCSc2nc(C)cc(C)n2)n1	8%	5	-21%
CCNC(=S)Nc1cc(OCC)c(NC(=O)c2ccco2)cc1OCC	?	-8	-21%
C=C1C2CC[C@@]3(C)C(c4ccoc4)OC(=O)C[C@@]13OC1CC(=O)C(C)(C)C(C(O)C(=O)OC)[C@]12C (stereo partly specified)	0%	.	-1%
COc1cc(C(=O)Nc2sc3c(c2C#N)CCCC3)c(Br)c(OC)c1OC	.	-9	.
O=C(NC1CCCCC1)N1CCN(Cc2ccco2)CC1	1%	.	.
Cc1cccc(C(=O)NC(=S)Nc2ccc(S(=O)(=O)N(C)c3ccccc3)cc2)c1	20µM*	-1	-14%
COc1ccc(C(CC(=O)NCc2ccco2)c2ccc(F)cc2)cc1 (stereo unspecified)	1%	5	16µM*
COc1cc(NS(=O)(=O)c2ccc(NC(=O)c3ccc(OC)c(Br)c3)cc2)nc(OC)n1	.	-1	.
CCOc1cc(C)nc(NCCc2ccc(OC)c(OC)c2)n1	7%	14	3%
COc1ccc(C(=O)c2cc([N+](=O)[O-])ccc2N2CCCC2)cc1	-2%	.	-5%
CCOc1cc(C(=O)NCCCn2ccnc2)cc(OCC)c1OCC	0%	.	-11%
O=C(COC(=O)c1ccccc1)Nc1cccc(S(=O)(=O)NC2=NCCCCC2)c1	6%	.	-9%
CCOc1cc(C)cc2oc(=O)cc(-c3ccccc3)c12	22µM*	11	-12%
CCNC(=O)Nc1nc2ccccc2s1	12%	.	.
O=C(Nc1cccc(Cl)c1)c1ccc2c(=O)n3c(nc2c1)CCCCC3	?	9	-20%
CCOc1ccc(CCNC(=O)CSc2nnnn2C)cc1OCC	0%	.	.
COC(=O)C1=C(C(=O)OC)[C@@H]2N(C)c3ccc(OC)cc3[C@@]23C[C@@H](C(=O)OC)N(S(=O)(=O)c2ccc4c(c2)OCCN4C)C3=N1	12%[13.5 µM]	.	-12%
N#CCc1ccc(C(=O)c2ccccc2F)s1	-81%	2[1.84 µM]	20µM*
COc1ccc(C(=O)NC(=S)Nc2cccc(Cl)c2N2CCOCC2)cc1[N+](=O)[O-]	0.4µM*	7	-8%
Cc1ccc(NC2=CC(c3ccccc3F)N(c3ccc(C)cc3)C2=O)cc1 (stereo unspecified)	.	3	.
O=S(=O)(Nc1ccc(Cl)cc1)c1ccc(NS(=O)(=O)c2ccc3c(c2)OCCO3)cc1	.	1	.
CN1CCCN([C@@H](c2ccccc2)c2ccc(Cl)cc2)CC1	11%[20.9 µM]	15[20.6 µM]	2%
SMILES	ALDH1A1 block	IMPase cell inh	HPGD block
CC(=O)/C(=N/Nc1cccc(Cl)c1)Sc1nnc(C(O)c2ccccc2)n1-c1ccccc1 (stereo unspecified)	12%	-18	-13%
COc1ccc(CCNC(=O)C2CCN(S(=O)(=O)c3cc(OC)ccc3OC)CC2)cc1	?	-1	-3%
O=C(c1ccc2c(c1)OCCCO2)c1cccs1	-13%	5	14µM*
CC(NC(=O)C1CC2CCCC(C1)C2=O)c1ccccc1 (stereo unspecified)	6%	-14	-10%
COc1cc(/C=C2\C(=O)N(c3ccccc3)N=C2C)ccc1Oc1ccc([N+](=O)[O-])cc1[N+](=O)[O-]	?	.	13µM*
N#CCCN(Cc1cccnc1)C(=O)Nc1ccc(Cl)c(Cl)c1	-7%	0	-3%
CCCCn1c(SCC(=O)c2ccccc2)nc2ccsc2c1=O	7.1µM*	.	-1%
CN(C)Cc1ccccc1-c1cncnc1Nc1ccc(F)cc1	14%	.	-9%
CC1=C(C(=O)Nc2ccc(Cl)cc2)C(c2cccs2)n2nc(SCc3cccc(Cl)c3)nc2N1 (stereo unspecified)	.	-1	.
O=S(=O)(c1ccccc1)N1CCC[C@@]2(CCN(Cc3ccccc3)C2)C1	-15%	.	-6%
